Hit rate of the full screen: of about 360,000 compounds, about 11,000 (3.1%) were called active. Inconclusive results (about 4%) are left out. The call rests on the fitted dose curve; in most records, active means well fitted inhibition curve with a large enough effect; inconclusive means small, poorly fitted or top-dose-only effect; inactive means no such curve, though single readings can be large or run the other way. Shown is part of a subset that was picked to be rich in actives. A call without a number means that no potency is given here.
What follows are molecules tested against Schistosoma mansoni thioredoxin glutathione reductase (TGR) (UniProt Q962Y6) (assay: qHTS Assay for the Inhibitors of Schistosoma Mansoni Peroxiredoxins). Settings: purified TGR, DTNB reduction, TNB absorbance 405 nm; series mostly up to 114 µM.
How it was run: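 TGR 20 nM + NADPH 100 uM (dispensed conc.), cpd preinc 15 min RT; start with NADPH (500 uM addition) then DTNB (15 mM addition). Kinetic TNB absorbance, 405 nm filter. Four-parameter Hill fit across titration.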
For COc1ccc(OC)c(NC(=O)Cc2cccs2)c1, the Potency was “inactive”. In the case of CCOC(=O)c1ccc(NC(=O)CCn2c(=O)oc3ccccc32)cc1, the Potency is reported as “inactive”. In the case of COc1ccccc1N1CCN(c2ncnc3onc(-c4cccc(Cl)c4)c23)CC1, the Potency is reported as “inactive”. In the case of Cc1ccc(Cl)cc1N1CCN(C(=O)C2CCC(CNS(=O)(=O)c3cccs3)CC2)CC1 (stereo unspecified), the Potency is reported as “inactive”. Cc1ccccc1C(=O)Nc1sc2c(c1C(=O)N1CCC(C)CC1)CCCC2 was tested, and the Potency was “inactive”. Cc1nn(C(=O)c2ccoc2C)c(N)c1-c1ccccc1 was tested, and the Potency was “inactive”. In the case of O=C1CSC(=S)N1/N=C/c1ccc(O)c([N+](=O)[O-])c1, the Potency is reported as 3.55 µM (active). In the case of Cc1ccc(Cl)cc1NC(=O)CCS(=O)(=O)c1ccc(Br)s1, the Potency is reported as “inactive”. In the case of CCCN1CCN(CCCNC(=O)Cn2nc(CC)n3c(cc4occc43)c2=O)CC1, the Potency is reported as “inactive”. With COc1ccc(CNC(=O)CSc2n[nH]c(-c3ccc(F)cc3)n2)cc1 the Potency was “inactive”. For Cc1ccccc1CNC(=O)CCCn1nc(C)c2sc3ccccc3c2c1=O, the Potency was “inactive”. O=C1C2C3C=CC(C4CC34)C2C(=O)N1/N=C/c1ccc(-c2ccccc2[N+](=O)[O-])o1 (stereo unspecified) was tested, and the Potency was “inactive”. For Cc1ccc(N2C(=O)CC(Nc3cccc4ccccc34)C2=O)cc1 (stereo unspecified), the Potency was 22.4 µM (active). With O=C(NC1CCCCC1)c1ccc(-c2ccc(Cl)cc2)o1 the Potency was 35.5 µM (active). In the case of CCOc1ccc(N(CC(=O)Nc2cccc(OC)c2)S(C)(=O)=O)cc1, the Potency is reported as “inactive”. O=C(/C=C/c1ccccc1)N1CCN(Cc2cc(=O)n3nc(-c4ccccc4F)sc3n2)CC1 was tested, and the Potency was “inactive”. With Cc1cc(OC(=O)c2ccc(Cl)cc2)cc(=O)n1C the Potency was 44.7 µM (active). For CCC(=NCCCO)c1c(O)n(-c2ccc(OC)cc2)c(=O)[nH]c1=O, the Potency was “inactive”. For N#Cc1ccc(-c2cccs2)nc1SCc1ccc(Br)cc1, the Potency was “inactive”. O=S(=O)(c1ccccc1)c1nc(Cc2ccccc2)oc1N1CCOCC1 was tested, and the Potency was 2 µM (active). CSc1nc(-c2ccccc2Cl)nc2c1Cc1c(CO)cnc(C)c1O2 was tested, and the Potency was “inactive”. In the case of CCN(CC)CCNC(=O)Cn1ncc2c3ccccc3n(Cc3ccccc3C)c2c1=O, the Potency is reported as “inactive”. In the case of COc1cccc(NC(=O)COC(=O)/C=C/c2ccco2)c1, the Potency is reported as 31.6 µM (active). For Cc1ccc(-c2nc(CS(=O)CC(=O)NC3CCCC3)c(C)o2)cc1 (stereo unspecified), the Potency was 22.4 µM (active). For O=C1CN(C(=O)COC(=O)C2CC(=O)N(Cc3ccco3)C2)c2ccccc2N1 (stereo unspecified), the Potency was 39.8 µM (active). With CCc1ccc(Nc2ncc3c(n2)CC(c2ccco2)CC3=O)cc1 (stereo unspecified) the Potency was 39.8 µM (active). In the case of Cc1ccccc1CSc1nc2c([nH]c3ccccc32)c(=O)n1C, the Potency is reported as “inactive”. In the case of CC(C)c1ccc(NC(=O)C2CCN(c3nc(-c4ccc(C(C)C)cc4)no3)CC2)cc1, the Potency is reported as “inactive”. For COc1ccc(C2CC(c3cccs3)=NN2c2nc(C)c(C(C)=O)s2)cc1OC (stereo unspecified), the Potency was “inactive”. In the case of COc1ccc(CCN=C2SCC(=O)N2Cc2ccccc2)cc1OC, the Potency is reported as “inactive”. For CCOc1ccccc1C(=O)NCC(c1ccc(N(C)C)cc1)N1CCCC1 (stereo unspecified), the Potency was “inactive”. In the case of Cc1cc(N2CCOCC2)nc2ccc(NC(=S)N3CCN(Cc4ccccc4)CC3)cc12, the Potency is reported as “inactive”. For Cc1c(NC(=O)CCCOc2ccccc2)cccc1[N+](=O)[O-], the Potency was “inactive”. For COc1ccccc1NC(=O)c1sc2nc(C)c(C(=O)Nc3ccc(Cl)cc3)c(-c3ccc(Br)cc3)c2c1N, the Potency was “inactive”. In the case of O=C(CSc1nnc(-c2cccs2)n1Cc1ccco1)c1ccc2c(c1)OCO2, the Potency is reported as “inactive”. In the case of Cc1oc2c(c1C(=O)Nc1ccc(F)c(F)c1)C1=NCCN1C=N2, the Potency is reported as “inactive”. For CCCCNc1ccc(-c2nc(-c3ccncc3)no2)cc1[N+](=O)[O-], the Potency was “inactive”. CCN(CC)CCN1C(=O)C(=O)/C(=C(/O)c2ccc(OC)c(OC)c2)C1c1ccccn1 (stereo unspecified) was tested, and the Potency was “inactive”. In the case of COc1cc(OC)c(N(C)C(=O)c2cc3c(=O)oc4ccccc4c3s2)cc1Cl, the Potency is reported as “inactive”. For COC(=O)c1ccccc1NC(=O)c1ccc(COc2ccccc2Cl)o1, the Potency was “inactive”. O=C(OCN1C(=O)c2ccccc2C1=O)/C(=C\c1ccco1)NC(=O)c1ccccc1 was tested, and the Potency was “inactive”. With Cc1ccc(C(=O)Cn2cc([N+](=O)[O-])nc2C)cc1 the Potency was “inactive”. CCCc1cc(=O)n2[nH]c(NCc3ccc(CC)cc3)nc2n1 was tested, and the Potency was “inactive”. With O=c1/c(=C/c2ccc(CNS(=O)(=O)c3ccccc3)o2)sc2n1CCN=2 the Potency was 25.1 µM (active). With Cc1cccc(CC(=O)N2CC(=O)Nc3ccc(F)cc3C2c2ccccc2)c1 (stereo unspecified) the Potency was “inactive”. COC(=O)C1=CN(Cc2ccc(OC)cc2)C=C(C(=O)OC)C1c1ccc(O)c(OC)c1 was tested, and the Potency was “inactive”.
Further: nearly all actives have a fitted effect of over 60% in size.
Potency means the concentration at half of the fitted maximal effect.
